Rows were chosen to be rich in hits. Some 6.8% of all compounds tested hit in one or more screens of this group.
Pf Dd2 growth = P. falciparum Dd2 growth inhibition; SYBR Green, 72 h; hits give low values; activity change, % at 10 µM; 94,000 tested, 2.3% active; AID 1159554; in the data active means activity change below about -80%
C diff growth = C. difficile growth inhibition; Clostridium difficile clinical isolate growth, OD600, 24 h; hits give low values; growth activity, negative = inhibition, % at 16 µg/mL (by protocol); 86,000 tested, 0.25% active;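 active means mean growth activity at or below -80% and every replicate also at or below -80%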
T cruzi growth-1 = T. cruzi proliferation inhibition; inhibition, % at 8.34 µM; T. cruzi beta-gal in NIH3T3, GalScreen luminescence, 90 h; 77,000 tested, 5.9% active;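 active means mean inhibition above about 93%, with at least 55% of replicates each passing it, limit read from the data, passing the limit was not always enough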
T cruzi growth-2 = Trypanosoma cruzi proliferation inhibition | shares compounds with T cruzi growth-1 | T. cruzi beta-gal in NIH3T3, GalScreen luminescence, 90 h | inhibition, % at 8.35 µM | 5,600 tested, 72% active | AID 651739;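 active means mean replicate inhibition above about 95% and at least 55% of replicates individually reaching it, limit read from the data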
T cruzi growth-3 = Trypanosoma cruzi proliferation inhibition; shares compounds with T cruzi growth-1; T. cruzi beta-gal in NIH3T3, GalScreen luminescence, 90 h; inhibition, % at 2.09 µM; 5,600 tested, 21% active;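 active means mean inhibition above about 95%, with at least 55% of replicates also reaching it, limit read from the data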
3T3 cytotox = NIH/3T3 (mouse) viability loss; shares compounds with T cruzi growth-1; NIH/3T3 viability, CellTiter-Glo ATP luminescence, 90 h; cytotoxicity (signal decrease), % at 8.35 µM; 5,600 tested, 14% active; AID 651742;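 active means mean signal decrease across replicates above about 35% based on untreated-well scatter, with enough replicates individually passing, limit read from the data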
3T3 cytotox 2 = NIH/3T3 (mouse) viability loss; inhibition, % at 24.9 µM; AID 651744; NIH/3T3 viability, CellTiter-Glo ATP luminescence, 90 h; shares compounds with T cruzi growth-1; 5,600 tested, 56% active;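 active means mean loss of cell viability signal at or above a set limit, and enough replicates individually reaching it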
A number is an active result.

Screening O=C(Cc1ccccc1)N1CCCCN2[C@H](CO)[C@H](c3ccc(C#CC4(O)CCCC4)cc3)[C@H]2C1 returned Pf Dd2 growth inactive, C diff growth inactive, T cruzi growth-1 99.9, T cruzi growth-2 inactive, T cruzi growth-3 inactive, 3T3 cytotox inactive and 3T3 cytotox 2 30.4.
For O=C(Cc1ccncc1)N1CCCCN2[C@H](C1)[C@@H](c1ccc(C#Cc3ccccc3F)cc1)[C@@H]2CO the results were Pf Dd2 growth inactive, C diff growth inactive and T cruzi growth-1 inactive.
COC(=O)[C@@H]1[C@@H](CO)[C@@H]2Cn3c(cccc3=O)[C@H]1N2C(=O)C1CCC1 was read as Pf Dd2 growth inactive, C diff growth inactive and T cruzi growth-1 inactive.
For N#Cc1cccc(-c2ccc([C@@H]3[C@@H](CO)N4CCCCN(C(=O)Cc5ccncc5)C[C@@H]34)cc2)c1 the results were Pf Dd2 growth inactive, C diff growth inactive and T cruzi growth-1 inactive.
For CCCNC(=O)[C@@H]1[C@@H](CO)[C@@H]2Cn3c(cccc3=O)[C@@H]2N1C the results were C diff growth inactive and T cruzi growth-1 inactive.
For CCCNC(=O)N1[C@@H]2c3ccc(-c4ccccc4OC)c(=O)n3C[C@H]1[C@H](CO)[C@H]2C(=O)OC the results were Pf Dd2 growth inactive, C diff growth inactive and T cruzi growth-1 inactive.
N#Cc1cccc(-c2ccc([C@H]3[C@H](CO)N4CCCCN(C(=O)Cc5ccncc5)C[C@@H]34)cc2)c1 was read as Pf Dd2 growth inactive, C diff growth inactive, T cruzi growth-1 118.4, T cruzi growth-2 99.9, T cruzi growth-3 inactive, 3T3 cytotox inactive and 3T3 cytotox 2 51.9.
Screening O=C(Cc1cccnc1)N1CCCCN2[C@H](C1)[C@H](c1ccc(C#CC3CC3)cc1)[C@@H]2CO returned Pf Dd2 growth inactive, C diff growth inactive and T cruzi growth-1 inactive.
For O=C(Cc1ccccc1)N1CCCCN2[C@H](CO)[C@@H](c3ccc(C#CC4(O)CCCC4)cc3)[C@@H]2C1 the results were Pf Dd2 growth inactive, C diff growth inactive and T cruzi growth-1 inactive.
Screening O=C(Cc1ccccc1)N1CCCCN2[C@H](CO)[C@H](c3ccc(C#Cc4ccccc4)cc3)[C@@H]2C1 returned Pf Dd2 growth inactive, C diff growth inactive, T cruzi growth-1 119.8, T cruzi growth-2 102.2, T cruzi growth-3 115.4, 3T3 cytotox inactive and 3T3 cytotox 2 103.3.
For N#Cc1cccc(-c2ccc([C@H]3[C@@H](CO)N4CCCCN(C(=O)Cc5ccncc5)C[C@H]34)cc2)c1 the results were Pf Dd2 growth inactive, C diff growth inactive and T cruzi growth-1 inactive.
For O=C(Cc1ccccc1)N1CCCCN2[C@H](CO)[C@H](c3ccc(-c4ccccc4)cc3)[C@H]2C1 the results were Pf Dd2 growth inactive, C diff growth inactive and T cruzi growth-1 inactive.
Screening CC=Cc1ccc2n(c1=O)C[C@@H]1[C@@H](CO)[C@H](C(=O)OC)[C@H]2N1CC1CC1 (mixture of isomers) returned Pf Dd2 growth inactive, C diff growth inactive and T cruzi growth-1 inactive.
Screening CCCNC(=O)N1[C@@H]2c3ccc(-c4ccccc4OC)c(=O)n3C[C@H]1[C@H](CO)[C@H]2C(=O)O returned Pf Dd2 growth inactive, C diff growth inactive and T cruzi growth-1 inactive.
`N#Cc1cccc(-c2ccc([C@@H]3[C@H](CO)N4CCCCN(C(=O)Cc5ccncc5)C[C@@H]34)cc2)c1` gave Pf Dd2 growth inactive, C diff growth inactive and T cruzi growth-1 inactive.
`CC=Cc1ccc2n(c1=O)C[C@H]1[C@H](CO)[C@@H](C(=O)N(C)C)[C@@H]2N1C` (mixture of isomers) gave C diff growth inactive and T cruzi growth-1 inactive.
Screening N#Cc1cccc(-c2ccc([C@H]3[C@@H](CO)N4CCCCN(C(=O)Cc5ccncc5)C[C@@H]34)cc2)c1 returned Pf Dd2 growth inactive, C diff growth inactive, T cruzi growth-1 101.6, T cruzi growth-2 inactive, T cruzi growth-3 inactive, 3T3 cytotox inactive and 3T3 cytotox 2 inactive.
Screening O=C(Cc1ccccc1)N1CCCCN2[C@@H](CO)[C@@H](c3ccc(C#Cc4ccccc4)cc3)[C@@H]2C1 returned Pf Dd2 growth inactive, C diff growth inactive, T cruzi growth-1 106.2, T cruzi growth-2 99.9, T cruzi growth-3 102.0, 3T3 cytotox 120.5 and 3T3 cytotox 2 104.8.
N#Cc1cccc(-c2ccc([C@@H]3[C@H]4CN(C(=O)Cc5ccncc5)CCCCN4[C@H]3CO)cc2)c1 was read as Pf Dd2 growth inactive, C diff growth inactive, T cruzi growth-1 108.1, T cruzi growth-2 inactive, T cruzi growth-3 inactive, 3T3 cytotox inactive and 3T3 cytotox 2 inactive.
`CC=Cc1ccc2n(c1=O)C[C@H]1[C@H](CO)[C@@H](C(=O)OC)[C@@H]2N1S(=O)(=O)c1cccc(C)c1` (mixture of isomers) gave C diff growth inactive, T cruzi growth-1 106.9, T cruzi growth-2 102.1, T cruzi growth-3 inactive, 3T3 cytotox inactive and 3T3 cytotox 2 inactive.
Screening COC(=O)[C@H]1[C@H](CO)[C@H]2Cn3c(ccc(C4=CCCCC4)c3=O)[C@@H]1N2CCc1ccccc1 returned Pf Dd2 growth inactive, C diff growth inactive and T cruzi growth-1 inactive.
COC(=O)[C@@H]1[C@@H](CO)[C@@H]2Cn3c(ccc(-c4ccccc4F)c3=O)[C@H]1N2C(C)=O was read as Pf Dd2 growth inactive, C diff growth inactive and T cruzi growth-1 inactive.
Screening O=C(Cc1ccccc1)N1CCCCN2[C@@H](CO)[C@H](c3ccc(C#Cc4ccccc4)cc3)[C@@H]2C1 returned Pf Dd2 growth inactive, C diff growth inactive, T cruzi growth-1 111.1, T cruzi growth-2 108.3, T cruzi growth-3 104.9, 3T3 cytotox 43.2 and 3T3 cytotox 2 103.1.
COC(=O)[C@H]1[C@H](CO)[C@H]2Cn3c(ccc(-c4cccc(OC)c4)c3=O)[C@@H]1N2CC1CC1 was read as C diff growth inactive and T cruzi growth-1 inactive.
`O=C(Cc1ccncc1)N1CCCCN2[C@@H](CO)[C@H](c3ccc(C#Cc4ccccc4F)cc3)[C@@H]2C1` gave Pf Dd2 growth inactive, C diff growth inactive, T cruzi growth-1 112.5, T cruzi growth-2 112.0, T cruzi growth-3 inactive, 3T3 cytotox 49.8 and 3T3 cytotox 2 103.8.
For Cc1ccc(OC(=O)N(C)C[C@@H]2OCc3ccccc3-c3c(n(C)c4ccccc34)C(=O)N([C@H](C)CO)C[C@@H]2C)cc1 the results were Pf Dd2 growth inactive and C diff growth inactive.
O=C(Cc1cccnc1)N1CCCCN2[C@H](C1)[C@H](c1ccc(C#CC3(O)CCCC3)cc1)[C@@H]2CO was read as Pf Dd2 growth inactive, C diff growth inactive and T cruzi growth-1 inactive.

High-throughput results deposited in PubChem by Broad Institute.
